# Test results taken from PMC7862700, “An all-to-all approach to the identification of sequence-specific readers for epigenetic DNA modifications on cytosine”.
# Assays:
# Assay in all cases: DAPPL (digital affinity profiling via proximity ligation, sequencing); 10 mM Tris-HCl pH 7.5, 50 mM NaCl, 1 mM DTT, 4% glycerol, room temperature, 30 min; GST-TFs on glutathione beads, 16-mer random dsDNA library, 0.1% formaldehyde crosslink after washing; high values mean tight binding
# FLI1 = biological target: T1, FLI1 (Homo sapiens, UniProt Q01543 1-452); settings: protein: recombinant; tags: N-terminal GST; dsDNA, one strand shown
# T1 sequence: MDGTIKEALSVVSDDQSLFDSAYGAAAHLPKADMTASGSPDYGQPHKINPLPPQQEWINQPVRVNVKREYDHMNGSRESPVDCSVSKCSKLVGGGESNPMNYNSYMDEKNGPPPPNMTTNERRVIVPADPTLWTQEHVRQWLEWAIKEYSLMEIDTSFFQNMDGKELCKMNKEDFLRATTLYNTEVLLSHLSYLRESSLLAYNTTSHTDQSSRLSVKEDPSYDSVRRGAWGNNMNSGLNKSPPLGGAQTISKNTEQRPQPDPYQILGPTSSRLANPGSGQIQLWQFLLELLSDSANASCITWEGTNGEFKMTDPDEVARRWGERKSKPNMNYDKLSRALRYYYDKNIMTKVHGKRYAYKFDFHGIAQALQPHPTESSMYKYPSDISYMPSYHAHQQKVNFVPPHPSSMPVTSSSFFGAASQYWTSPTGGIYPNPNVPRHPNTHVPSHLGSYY
# Outline: (§1)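 In yeast, human transcription factors were expressed with a GST fusion, then pulled down on glutathione beads and given DNA barcodes. Pooled with a tag-only sample, they were exposed to 200 nmole of a 16-mer random double-stranded DNA library (Tris/NaCl/DTT/glycerol buffer, room temperature, 30 min), washed, crosslinked with 0.1% formaldehyde, proximity-ligated using BsaI/T4 ligase for 1 h at 37 °C, PCR-amplified and read on an Illumina NextSeq500. Each hexamer's frequency of reads for a factor, divided by the matching frequency for the tag-only sample, gives the binding signal.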
# ELK1 = biological target: T2, ELK1 (Homo sapiens, UniProt P19419 1-428); settings: protein: recombinant; tags: N-terminal GST; dsDNA, one strand shown
# T2 sequence: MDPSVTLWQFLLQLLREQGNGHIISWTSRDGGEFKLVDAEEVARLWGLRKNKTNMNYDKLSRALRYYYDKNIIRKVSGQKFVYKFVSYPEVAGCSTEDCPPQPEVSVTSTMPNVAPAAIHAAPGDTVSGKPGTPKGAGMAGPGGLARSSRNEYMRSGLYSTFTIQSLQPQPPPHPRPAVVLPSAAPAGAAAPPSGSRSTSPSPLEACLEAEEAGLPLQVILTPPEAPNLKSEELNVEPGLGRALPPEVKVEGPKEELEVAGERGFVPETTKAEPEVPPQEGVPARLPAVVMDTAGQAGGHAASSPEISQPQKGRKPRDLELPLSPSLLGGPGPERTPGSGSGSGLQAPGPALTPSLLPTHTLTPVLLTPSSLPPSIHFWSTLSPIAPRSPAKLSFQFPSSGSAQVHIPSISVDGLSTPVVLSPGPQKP
# Outline: as §1
# GABPA = biological target: T3, GABPA (Homo sapiens, UniProt Q06546 1-454); settings: protein: recombinant; tags: N-terminal GST; dsDNA, one strand shown
# T3 sequence: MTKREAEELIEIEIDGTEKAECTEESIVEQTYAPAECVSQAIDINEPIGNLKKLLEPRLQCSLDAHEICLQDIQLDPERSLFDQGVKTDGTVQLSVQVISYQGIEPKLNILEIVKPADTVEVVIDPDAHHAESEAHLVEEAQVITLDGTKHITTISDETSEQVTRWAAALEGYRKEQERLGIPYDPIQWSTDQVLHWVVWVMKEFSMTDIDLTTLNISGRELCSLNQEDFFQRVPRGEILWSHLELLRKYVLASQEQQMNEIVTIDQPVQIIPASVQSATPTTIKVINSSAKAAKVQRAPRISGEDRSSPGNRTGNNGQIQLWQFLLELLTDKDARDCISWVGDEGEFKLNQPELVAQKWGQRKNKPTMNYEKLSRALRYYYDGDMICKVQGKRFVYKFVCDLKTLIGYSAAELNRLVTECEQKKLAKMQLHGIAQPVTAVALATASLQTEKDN
# Outline: as §1
# ERG = biological target: T4, ERG (Homo sapiens, UniProt P11308 1-479); settings: protein: recombinant; tags: N-terminal GST; dsDNA, one strand shown
# T4 sequence: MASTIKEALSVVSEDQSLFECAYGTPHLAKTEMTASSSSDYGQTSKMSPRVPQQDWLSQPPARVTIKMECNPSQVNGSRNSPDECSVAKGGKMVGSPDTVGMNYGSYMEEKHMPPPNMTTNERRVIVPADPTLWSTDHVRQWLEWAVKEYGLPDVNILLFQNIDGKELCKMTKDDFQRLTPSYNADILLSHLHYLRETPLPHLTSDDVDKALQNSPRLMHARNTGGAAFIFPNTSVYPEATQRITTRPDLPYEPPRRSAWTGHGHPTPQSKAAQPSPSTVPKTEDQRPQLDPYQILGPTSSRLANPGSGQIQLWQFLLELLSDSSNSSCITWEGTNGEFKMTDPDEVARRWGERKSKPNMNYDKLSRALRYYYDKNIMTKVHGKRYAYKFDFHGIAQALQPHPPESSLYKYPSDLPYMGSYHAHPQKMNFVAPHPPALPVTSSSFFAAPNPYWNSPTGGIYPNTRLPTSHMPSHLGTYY
# Outline: as §1
# ELF1 = ELF1 (Homo sapiens, UniProt P32519 1-619); settings: protein: recombinant; tags: N-terminal GST; dsDNA, one strand shown
# Outline: as §1
# EHF = biological target: T5, EHF (Homo sapiens, UniProt Q9NZC4 1-300); settings: protein: recombinant; tags: N-terminal GST; dsDNA, one strand shown
# T5 sequence: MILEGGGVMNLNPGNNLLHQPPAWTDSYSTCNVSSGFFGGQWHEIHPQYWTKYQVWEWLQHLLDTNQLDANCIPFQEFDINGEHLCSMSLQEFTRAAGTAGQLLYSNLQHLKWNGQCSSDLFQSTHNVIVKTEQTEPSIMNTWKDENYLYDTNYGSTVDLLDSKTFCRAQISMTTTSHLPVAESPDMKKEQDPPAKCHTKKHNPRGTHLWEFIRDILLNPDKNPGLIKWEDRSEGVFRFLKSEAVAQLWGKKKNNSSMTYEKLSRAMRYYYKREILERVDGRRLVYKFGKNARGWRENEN
# Outline: as §1
# SPI1 = SPI1 (Homo sapiens, UniProt P17947 1-270); settings: protein: recombinant; tags: N-terminal GST; dsDNA, one strand shown
# Outline: as §1
# SPIB = SPIB (Homo sapiens, UniProt Q01892 1-262); settings: protein: recombinant; tags: N-terminal GST; dsDNA, one strand shown
# Outline: as §1
# ELK3 = biological target: T6, ELK3 (Homo sapiens, UniProt P41970 1-407); settings: protein: recombinant; tags: N-terminal GST; dsDNA, one strand shown
# T6 sequence: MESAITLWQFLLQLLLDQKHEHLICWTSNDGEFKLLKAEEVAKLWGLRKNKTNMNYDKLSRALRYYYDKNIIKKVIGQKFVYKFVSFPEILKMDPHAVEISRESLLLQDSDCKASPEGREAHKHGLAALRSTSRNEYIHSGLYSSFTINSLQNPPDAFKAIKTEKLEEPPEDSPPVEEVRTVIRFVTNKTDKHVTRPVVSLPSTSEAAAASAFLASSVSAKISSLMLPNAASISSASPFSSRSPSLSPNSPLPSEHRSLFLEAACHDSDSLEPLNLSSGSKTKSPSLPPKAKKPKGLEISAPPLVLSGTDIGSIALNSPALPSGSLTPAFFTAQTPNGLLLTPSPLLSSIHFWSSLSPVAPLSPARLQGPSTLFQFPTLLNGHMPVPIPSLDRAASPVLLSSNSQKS
# Outline: as §1
# FEV = biological target: T7, FEV (Homo sapiens, UniProt Q99581 1-238); settings: protein: recombinant; tags: N-terminal GST; dsDNA, one strand shown
# T7 sequence: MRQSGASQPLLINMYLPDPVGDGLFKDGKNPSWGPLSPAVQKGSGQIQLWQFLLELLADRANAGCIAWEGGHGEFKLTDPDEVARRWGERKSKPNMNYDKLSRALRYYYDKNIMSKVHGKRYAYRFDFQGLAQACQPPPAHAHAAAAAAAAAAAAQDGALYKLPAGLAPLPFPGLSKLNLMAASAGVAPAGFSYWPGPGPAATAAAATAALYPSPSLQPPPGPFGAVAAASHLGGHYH
# Outline: as §1
# ETV5 = ETV5 (Homo sapiens, UniProt P41161 1-510); settings: protein: recombinant; tags: N-terminal GST; dsDNA, one strand shown
# Outline: as §1
# HSF1 = HSF1 (Homo sapiens, UniProt Q00613 1-529); settings: protein: recombinant; tags: N-terminal GST; chain copies: 3; dsDNA, one strand shown
# Outline: as §1
# SPIC = biological target: T8, SPIC (Homo sapiens, UniProt Q8N5J4 1-248); settings: protein: recombinant; tags: N-terminal GST; dsDNA, one strand shown
# T8 sequence: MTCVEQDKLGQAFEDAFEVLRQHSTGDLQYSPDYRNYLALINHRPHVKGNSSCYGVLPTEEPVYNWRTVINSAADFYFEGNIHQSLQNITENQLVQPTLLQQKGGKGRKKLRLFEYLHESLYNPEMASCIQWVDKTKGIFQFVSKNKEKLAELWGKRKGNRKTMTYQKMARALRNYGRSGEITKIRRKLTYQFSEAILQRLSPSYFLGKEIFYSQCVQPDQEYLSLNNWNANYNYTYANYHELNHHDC
# Outline: as §1
# ELF4 = ELF4 (Homo sapiens, UniProt Q99607 1-663); settings: protein: recombinant; tags: N-terminal GST; dsDNA, one strand shown
# Outline: as §1
# ELK4 = biological target: T9, ELK4 (Homo sapiens, UniProt P28324-2 1-405); settings: protein: recombinant; tags: N-terminal GST; dsDNA, one strand shown
# T9 sequence: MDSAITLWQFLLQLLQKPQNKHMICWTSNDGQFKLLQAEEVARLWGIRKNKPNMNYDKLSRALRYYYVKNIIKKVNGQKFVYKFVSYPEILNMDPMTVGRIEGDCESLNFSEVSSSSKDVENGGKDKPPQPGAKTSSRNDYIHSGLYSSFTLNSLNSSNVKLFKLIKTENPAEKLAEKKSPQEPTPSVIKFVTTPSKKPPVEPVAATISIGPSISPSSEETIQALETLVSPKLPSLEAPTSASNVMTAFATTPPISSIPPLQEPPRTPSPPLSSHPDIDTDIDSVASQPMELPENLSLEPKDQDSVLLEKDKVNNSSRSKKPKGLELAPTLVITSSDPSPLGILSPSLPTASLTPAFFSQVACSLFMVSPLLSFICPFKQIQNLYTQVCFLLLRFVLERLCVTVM
# Outline: as §1
# ETV2 = biological target: T10, ETV2 (Homo sapiens, UniProt O00321 1-342); settings: protein: recombinant; tags: N-terminal GST; dsDNA, one strand shown
# T10 sequence: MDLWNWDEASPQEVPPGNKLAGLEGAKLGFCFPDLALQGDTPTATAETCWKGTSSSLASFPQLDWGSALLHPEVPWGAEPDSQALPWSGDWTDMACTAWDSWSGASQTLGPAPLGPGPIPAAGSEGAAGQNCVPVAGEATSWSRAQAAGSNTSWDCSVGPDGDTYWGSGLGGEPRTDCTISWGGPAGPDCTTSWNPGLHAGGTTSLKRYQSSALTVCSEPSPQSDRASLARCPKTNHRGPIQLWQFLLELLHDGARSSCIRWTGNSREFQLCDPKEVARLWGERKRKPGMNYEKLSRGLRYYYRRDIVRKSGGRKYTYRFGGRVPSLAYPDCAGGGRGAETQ
# Outline: as §1
# ELF3 = biological target: T11, ELF3 (Homo sapiens, UniProt P78545 1-371); settings: protein: recombinant; tags: N-terminal GST; dsDNA, one strand shown
# T11 sequence: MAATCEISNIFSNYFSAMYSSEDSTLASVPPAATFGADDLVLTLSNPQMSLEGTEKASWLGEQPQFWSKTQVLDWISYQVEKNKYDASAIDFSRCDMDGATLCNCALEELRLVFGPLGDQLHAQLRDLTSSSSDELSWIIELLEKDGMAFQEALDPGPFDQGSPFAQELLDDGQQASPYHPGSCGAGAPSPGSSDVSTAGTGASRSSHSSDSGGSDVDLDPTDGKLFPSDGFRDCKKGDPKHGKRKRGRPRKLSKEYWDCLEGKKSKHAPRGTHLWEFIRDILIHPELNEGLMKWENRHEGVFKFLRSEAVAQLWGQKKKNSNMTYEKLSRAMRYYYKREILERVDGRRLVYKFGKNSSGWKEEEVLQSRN
# Outline: as §1
# CRX = CRX (Homo sapiens, UniProt O43186 1-299); settings: protein: recombinant; tags: N-terminal GST; dsDNA, one strand shown
# Outline: as §1
# ETV1 = ETV1 (Homo sapiens, UniProt P50549 1-477); settings: protein: recombinant; tags: N-terminal GST; dsDNA, one strand shown
# Outline: as §1
# ELF4, sequence (Q99607 whole entry): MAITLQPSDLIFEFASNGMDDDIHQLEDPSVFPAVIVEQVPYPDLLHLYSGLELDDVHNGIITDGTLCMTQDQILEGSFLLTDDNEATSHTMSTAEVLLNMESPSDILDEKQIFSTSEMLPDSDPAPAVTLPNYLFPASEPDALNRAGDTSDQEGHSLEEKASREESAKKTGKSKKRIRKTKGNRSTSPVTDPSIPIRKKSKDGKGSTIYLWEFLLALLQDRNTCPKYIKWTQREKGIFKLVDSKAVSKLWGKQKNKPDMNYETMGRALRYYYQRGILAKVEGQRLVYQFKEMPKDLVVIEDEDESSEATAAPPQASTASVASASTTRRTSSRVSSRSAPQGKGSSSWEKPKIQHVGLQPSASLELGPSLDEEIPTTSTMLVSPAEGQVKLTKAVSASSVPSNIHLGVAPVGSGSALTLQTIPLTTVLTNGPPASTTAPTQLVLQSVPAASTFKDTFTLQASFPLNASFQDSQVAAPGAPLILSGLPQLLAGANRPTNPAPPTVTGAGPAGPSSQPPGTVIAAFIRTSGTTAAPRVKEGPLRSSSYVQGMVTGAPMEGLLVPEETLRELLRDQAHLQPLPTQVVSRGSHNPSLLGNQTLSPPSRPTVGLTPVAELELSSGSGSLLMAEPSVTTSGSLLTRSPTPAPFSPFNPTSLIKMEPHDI
# SPIB, sequence (Q01892 whole entry): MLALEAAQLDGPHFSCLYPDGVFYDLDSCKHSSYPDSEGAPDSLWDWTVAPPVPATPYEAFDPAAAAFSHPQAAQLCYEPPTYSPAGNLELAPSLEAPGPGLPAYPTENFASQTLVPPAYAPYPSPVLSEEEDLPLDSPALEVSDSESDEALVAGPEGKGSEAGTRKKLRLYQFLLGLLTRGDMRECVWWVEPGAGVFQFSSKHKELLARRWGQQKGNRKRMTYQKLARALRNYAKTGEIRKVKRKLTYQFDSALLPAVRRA
# ETV5, sequence (P41161 whole entry): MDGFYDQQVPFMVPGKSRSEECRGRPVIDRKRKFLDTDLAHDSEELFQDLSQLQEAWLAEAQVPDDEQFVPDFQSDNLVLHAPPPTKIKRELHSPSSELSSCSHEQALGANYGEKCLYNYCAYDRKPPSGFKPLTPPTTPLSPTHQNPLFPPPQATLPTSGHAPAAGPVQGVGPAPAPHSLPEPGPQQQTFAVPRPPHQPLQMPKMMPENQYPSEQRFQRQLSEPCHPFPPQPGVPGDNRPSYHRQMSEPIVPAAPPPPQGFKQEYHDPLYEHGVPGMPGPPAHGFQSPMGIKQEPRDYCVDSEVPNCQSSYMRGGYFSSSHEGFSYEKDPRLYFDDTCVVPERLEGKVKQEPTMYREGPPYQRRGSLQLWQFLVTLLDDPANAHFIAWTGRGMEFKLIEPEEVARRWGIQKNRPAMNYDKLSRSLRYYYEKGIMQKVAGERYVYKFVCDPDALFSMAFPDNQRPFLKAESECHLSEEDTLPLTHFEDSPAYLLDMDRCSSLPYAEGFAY
# CRX, sequence (O43186 whole entry): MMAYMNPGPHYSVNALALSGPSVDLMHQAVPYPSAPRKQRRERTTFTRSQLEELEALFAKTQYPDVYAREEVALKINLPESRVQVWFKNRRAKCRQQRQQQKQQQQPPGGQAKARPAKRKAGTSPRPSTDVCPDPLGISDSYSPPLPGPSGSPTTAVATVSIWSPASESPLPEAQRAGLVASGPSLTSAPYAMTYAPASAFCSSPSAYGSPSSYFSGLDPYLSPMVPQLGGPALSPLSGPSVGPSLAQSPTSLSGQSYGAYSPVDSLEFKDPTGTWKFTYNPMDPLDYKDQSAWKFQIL
# ELF1, sequence (P32519 whole entry): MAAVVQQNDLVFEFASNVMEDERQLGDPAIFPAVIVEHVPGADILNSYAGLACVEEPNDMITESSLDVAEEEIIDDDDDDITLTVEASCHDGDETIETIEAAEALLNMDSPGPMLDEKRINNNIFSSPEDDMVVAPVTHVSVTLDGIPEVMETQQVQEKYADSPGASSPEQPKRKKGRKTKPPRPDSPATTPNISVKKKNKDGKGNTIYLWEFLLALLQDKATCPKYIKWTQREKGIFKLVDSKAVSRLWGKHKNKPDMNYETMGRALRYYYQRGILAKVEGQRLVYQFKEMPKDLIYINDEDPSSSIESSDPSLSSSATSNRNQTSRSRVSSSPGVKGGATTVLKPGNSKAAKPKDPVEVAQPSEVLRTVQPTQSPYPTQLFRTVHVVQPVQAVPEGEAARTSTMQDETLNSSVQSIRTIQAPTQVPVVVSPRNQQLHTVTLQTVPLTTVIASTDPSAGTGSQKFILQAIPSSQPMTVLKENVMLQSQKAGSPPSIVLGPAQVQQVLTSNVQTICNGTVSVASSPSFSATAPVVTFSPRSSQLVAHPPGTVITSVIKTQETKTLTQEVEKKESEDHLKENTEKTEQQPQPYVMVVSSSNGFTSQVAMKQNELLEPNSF
# ETV1, sequence (P50549 whole entry): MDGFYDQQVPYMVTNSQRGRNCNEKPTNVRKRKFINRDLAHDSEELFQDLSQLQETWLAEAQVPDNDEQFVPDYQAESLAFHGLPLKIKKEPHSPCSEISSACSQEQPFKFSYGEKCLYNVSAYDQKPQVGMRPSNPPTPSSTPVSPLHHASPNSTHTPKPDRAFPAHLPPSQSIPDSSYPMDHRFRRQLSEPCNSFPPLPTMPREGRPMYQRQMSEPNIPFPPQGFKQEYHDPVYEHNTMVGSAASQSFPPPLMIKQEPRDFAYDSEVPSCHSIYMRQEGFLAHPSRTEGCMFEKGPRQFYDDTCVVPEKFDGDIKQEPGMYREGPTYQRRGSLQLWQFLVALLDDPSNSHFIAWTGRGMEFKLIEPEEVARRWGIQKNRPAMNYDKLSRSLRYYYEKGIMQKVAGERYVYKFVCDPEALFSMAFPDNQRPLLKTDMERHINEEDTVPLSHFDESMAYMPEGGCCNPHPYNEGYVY
# HSF1, sequence (Q00613 whole entry): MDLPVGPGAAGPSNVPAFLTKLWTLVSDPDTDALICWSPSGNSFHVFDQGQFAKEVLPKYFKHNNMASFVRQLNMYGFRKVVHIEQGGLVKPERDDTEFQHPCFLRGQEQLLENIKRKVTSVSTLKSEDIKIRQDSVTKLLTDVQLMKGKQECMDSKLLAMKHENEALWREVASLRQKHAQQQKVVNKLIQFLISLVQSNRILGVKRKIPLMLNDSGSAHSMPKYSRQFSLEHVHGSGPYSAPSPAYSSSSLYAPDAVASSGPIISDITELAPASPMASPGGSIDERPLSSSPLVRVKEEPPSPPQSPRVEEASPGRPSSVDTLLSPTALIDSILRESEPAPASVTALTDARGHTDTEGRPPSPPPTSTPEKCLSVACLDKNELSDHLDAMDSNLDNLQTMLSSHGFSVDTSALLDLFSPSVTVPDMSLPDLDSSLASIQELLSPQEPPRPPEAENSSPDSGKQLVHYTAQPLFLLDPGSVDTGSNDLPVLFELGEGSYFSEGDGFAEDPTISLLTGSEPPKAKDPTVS
sequence,measurement,setting,value
GGTCTC,binding signal,FLI1,"2.92 fold enrichment (6-mer frequency, TF over GST control)"
same,binding signal,ELK1,"2.66 fold enrichment (6-mer frequency, TF over GST control)"
same,binding signal,GABPA,"2.5 fold enrichment (6-mer frequency, TF over GST control)"
same,binding signal,ERG,"2.46 fold enrichment (6-mer frequency, TF over GST control)"
same,binding signal,ELF1,"2.74 fold enrichment (6-mer frequency, TF over GST control)"
same,binding signal,EHF,"2.55 fold enrichment (6-mer frequency, TF over GST control)"
same,binding signal,SPI1,"2.89 fold enrichment (6-mer frequency, TF over GST control)"
same,binding signal,SPIB,"2.59 fold enrichment (6-mer frequency, TF over GST control)"
same,binding signal,ELK3,"2.2 fold enrichment (6-mer frequency, TF over GST control)"
same,binding signal,FEV,"2.46 fold enrichment (6-mer frequency, TF over GST control)"
same,binding signal,ETV5,"2.46 fold enrichment (6-mer frequency, TF over GST control)"
same,binding signal,HSF1,"1.44 fold enrichment (6-mer frequency, TF over GST control)"
same,binding signal,SPIC,"2.4 fold enrichment (6-mer frequency, TF over GST control)"
same,binding signal,ELF4,"2.51 fold enrichment (6-mer frequency, TF over GST control)"
same,binding signal,ELK4,"2.64 fold enrichment (6-mer frequency, TF over GST control)"
same,binding signal,ETV2,"2.18 fold enrichment (6-mer frequency, TF over GST control)"
same,binding signal,ELF3,"2.29 fold enrichment (6-mer frequency, TF over GST control)"
same,binding signal,CRX,"1.48 fold enrichment (6-mer frequency, TF over GST control)"
same,binding signal,ETV1,"2.58 fold enrichment (6-mer frequency, TF over GST control)"
